The results in this text go back to PubChem BioAssay AID2718 (Broad Institute, 2010).

The campaign covered roughly 320,000 compounds. About 480 (0.15%) were called active. Roughly 1% stayed inconclusive and do not appear here. For the sample, actives were picked, then their nearest neighbours and some compounds at random. Unmarked numbers belong to inactive results. Cut-off read from the data, not from the text of the source: active = inhibition above about 26% (passing the limit was not always enough); inconclusive = no clear call, values can overlap the other calls.

Sequence of Histone deacetylase 3 (Homo sapiens) (O15379 whole entry, looked up): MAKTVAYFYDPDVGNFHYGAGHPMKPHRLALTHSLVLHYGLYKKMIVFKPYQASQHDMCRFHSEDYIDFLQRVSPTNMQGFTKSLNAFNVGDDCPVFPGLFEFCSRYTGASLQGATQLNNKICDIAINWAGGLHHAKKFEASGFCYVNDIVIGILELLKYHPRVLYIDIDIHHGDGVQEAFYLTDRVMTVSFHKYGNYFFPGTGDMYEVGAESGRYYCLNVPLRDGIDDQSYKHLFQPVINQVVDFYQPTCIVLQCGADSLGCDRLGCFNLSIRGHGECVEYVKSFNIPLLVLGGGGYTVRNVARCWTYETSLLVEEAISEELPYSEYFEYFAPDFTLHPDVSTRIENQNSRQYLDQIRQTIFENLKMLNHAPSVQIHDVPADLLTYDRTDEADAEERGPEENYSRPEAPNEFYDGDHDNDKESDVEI

This test addresses Histone deacetylase 3 (Homo sapiens) (UniProt O15379). In words: inhibition of human HDAC3 enzyme activity – biochemical, fluorescence, cell-free homogeneous, primary screen (AID 2718). The following applies: recombinant HDAC3, fluorogenic peptide/trypsin coupled, at 8.3 µM, stronger effect = higher value.
One may read the inhibition as the relative decrease from the control value, in per cent. Take `CCOc1cc2c(cc1OCC)C(C(=O)O)C(c1ccc(OC)c(O)c1)N(C)C2=O` (configuration not stated): the inhibition is -1.3%.
The value for `O=C(C1=C[C@H](C2CC2)C[C@H](OCc2ccc(CO)cc2)O1)N1CCN(Cc2ccccc2)CC1` was -8.37%; that for `O=C(Nc1ncccc1O)c1ccc(S(=O)(=O)N2CCCC2)cc1` was 72.1% (active).
Regarding `C=CC[C@@H](CC(=O)N[C@@H](CO)Cc1ccccc1)C(=O)N[C@H](COC(=O)[C@H](CC=C)CC(=O)OC(C)(C)C)Cc1ccccc1`, the inhibition was 7.81%.
Regarding `CC1(c2ccccc2)NC(=O)N(CC(=O)N2CC(=O)Nc3ccccc32)C1=O` (configuration not stated), the inhibition was -0.182%.
As for `CCOc1ccc(NS(=O)(=O)c2cc(C)c(C)cc2C)cc1`, the figure is 2.58%; as for `COc1ccc(NC(=O)CNC(=O)Cn2ccc3ccccc3c2=O)c(OC)c1`, -0.211%; as for `CN(C(=O)c1cccc(NC(=O)C2CCN(C(=O)OC(C)(C)C)CC2)c1)C1CCC1`, -2.89%.
As for `COc1ccccc1-c1sc2ccccc2c1C#CC1(O)CCCCC1`, the figure is 14.4%; as for `O=C1N(c2ccccc2)C(=Nc2ccccc2)SC12CC2`, 1.18%; as for `CCCCOc1ccc(N(CC(=O)NCC2CCCO2)C(=O)CCC(=O)Nc2cc(C)ccn2)cc1` (configuration not stated), 1.38%.
The value for `COc1ccc(OCC(=O)Nc2ccc(N3CCC(C)CC3)cc2)cc1` was 5.48%.
For `COc1ccc(C(=O)COC(=O)C(O)c2ccccc2)c(OC)c1` (configuration not stated), the inhibition is 8.77%.
As for `CN(C)C(=O)c1cccn(Cc2cccc(C(F)(F)F)c2)c1=O`, the figure is 0.89%; as for `C=C(C)COc1ccc(-c2n[nH]c(C)c2-c2ccccc2)c(O)c1`, 28.9% (active); as for `COc1ccc2nc3n(c(=O)c2c1)-c1ccc(Cl)cc1C(=O)NC3Cc1ccccc1` (configuration not stated), -1.2%.
As for `CC(C)(C)OC(=O)C[C@@H]1C/C=C\C[C@@H](CC(=O)N[C@H](CO)Cc2ccccc2)C(=O)NC[C@@H](c2ccccc2)OC1=O`, the figure is -3.9%; as for `S=c1[nH]c2ccccc2c2ccccc12`, 2.2%.
The value for `Cc1ccc(C)c(NC(=O)c2cc(-c3cc(C)cc(C)c3O)n[nH]2)c1` was -1.79%.
In the case of `Cc1cccc(NC(=O)c2ccc(S(=O)(=O)N(C)c3ccccc3)cc2)n1`, the inhibition is 2.21%.
Regarding `COCCCNC(=O)CC1C[C@H](C(=O)N2CCCCC2)[C@@]2(CCc3ccccc3)c3[nH]c4ccccc4c3CCN2C1=O` (some centres not stated), the inhibition was -3.31%.
The value for `Cc1ccc(-c2nn(-c3ccccc3)cc2CN(Cc2ccccc2)C(=O)CCC(=O)O)o1` was -11.8%; that for `CN(C(=O)c1ccccc1)c1nccnc1C#N` was 2.83%; that for `COc1cc(OC)cc(-c2cc3ccc(F)cc3cn2)c1` was 5.76%.
Take `COc1cc(NC(=O)CN2C(=O)NC(C)(c3ccc(OC(F)F)cc3)C2=O)cc(OC)c1OC` (configuration not stated): the inhibition is 5.68%.
As for `O=C(O)C1C2C=CC(O2)C1C(=O)NCCc1cccc(Cl)c1` (configuration not stated), the figure is -6.57%; as for `N=c1c2c3c(sc2ncn1N)CCCC3`, 9.19%; as for `Cc1nc(CC(=O)NNS(=O)(=O)c2ccc(F)c(Cl)c2)cs1`, -5.91%.
For `O=C(Nc1ccc(Br)cn1)C1CCN(S(=O)(=O)c2cccs2)CC1`, the inhibition was -1.41%.
As for `Cc1c(CCO)c(=O)[nH]n1C(=O)c1c(F)cccc1F`, the figure is -6.64%; as for `CCOc1ccc(-n2c(N)c(C(=O)NCC3CCCO3)sc2=S)cc1` (configuration not stated), 3.4%; as for `CSCCC(NC(=O)c1ccco1)C(=O)NCCc1ccc(F)cc1` (configuration not stated), -4.83%.
As for `COc1ccccc1-n1nnnc1SCC(=O)NC(=O)Cc1ccccc1`, the figure is -1.86%; as for `Cc1ccc(NC(=O)CN(C)C(=O)c2ccc(Cl)c(S(=O)(=O)NCc3ccco3)c2)cc1`, 1.2%.
The value for `Cc1ccccc1N/C(SCc1ccc(Cl)cc1)=C(/C#N)C(N)=O` was 15.5%; that for `COc1ccc(NC(=O)N(C)C[C@H]2Oc3ccc(NC(=O)C4CC4)cc3C(=O)N([C@H](C)CO)C[C@@H]2C)cc1` was 2.07%; that for `COc1ccccc1NS(=O)(=O)c1ccc(C)c(C(=O)NNC(=O)c2csc(N3CCOCC3)n2)c1` was -8.84%.
Consider `C=CC[C@@H](CC(=O)N[C@H](CO)Cc1ccccc1)C(=O)N[C@H](C)COC(=O)[C@@H](CC=C)Cc1ccc(F)cc1`, for which the inhibition was 19.7%.
With `O=C(N/N=C/c1ccccn1)c1ccc(S(=O)(=O)N2CCCCCC2)cc1`, the inhibition was -5.66%.
As for `Cc1ccc(NC(=O)Cc2nc(COC(=O)C(C)NS(=O)(=O)c3ccc(C)cc3)cs2)cc1` (configuration not stated), the figure is 1.23%.
The value for `Cc1ccc(NS(=O)(=O)c2ccc(C(=O)NCCCN3CCOCC3)cc2)cc1` was -2.45%.
As for `Cc1ccc(/C=N/NC(=O)C(NC(=O)c2ccccc2)c2n[nH]c(=O)c3ccccc23)cc1` (configuration not stated), the figure is 15%; as for `Cc1cccc(C)c1Nc1nnc(SCC(=O)NCCCN2CCCC2=O)s1`, 0.701%.
As for `COc1ccc(C(=O)n2nc(-c3ccc(C)cc3)nc2N)cc1OC`, the inhibition was 9.8%.
As for `CC1(C)CC(=O)C=C(c2ccc(Cl)c(C(F)(F)F)c2)C1`, the figure is 3.15%.
As for `CCOC(=O)C1CCN(CC(=O)Nc2ccc(OC)c(S(=O)(=O)N3CCCCC3)c2)CC1`, the figure is 4.01%; as for `COC(=O)c1nc(NC(=O)c2ccccc2)n[nH]1`, 58.7% (active).
As for `Nn1c(SCC(=O)NC2CCCc3ccccc32)nnc1C1CC1` (configuration not stated), the figure is 2.63%; as for `COc1ccc(C(=O)NCc2ccccc2C)cc1S(=O)(=O)NC1CCCC1`, 2.42%; as for `COc1cccc(N2CC(NS(=O)(=O)c3cccs3)CC2=O)c1` (configuration not stated), -2.66%.
In the case of `O=C(C1=C[C@H](c2ccc(C(F)(F)F)cc2)C[C@H](OCc2ccc(CO)cc2)O1)N1CCN(Cc2ccccc2)CC1`, the inhibition is 33.5% (active).
On to `COc1ccc2nc3n(c(=O)c2c1)-c1cc(C)ccc1C(=O)NC3Cc1ccc(O)cc1` (configuration not stated), for which the inhibition was 4.49%.
As for `O=C(CNC(=O)c1ccccc1F)OCC(=O)c1c[nH]c2ccccc12`, the figure is 1.43%; as for `COc1ccc(C(=O)OCc2cc(=O)n3ccsc3n2)cc1F`, 0.474%.
The value for `Cc1nn(C)c(C)c1CN(C(=O)CCc1nnc(Cc2c[nH]c3ccccc23)o1)C(C)C` was -1.72%.
As for `Cc1ccc(C)c(S(=O)(=O)N2CCN(c3ncnc4sccc34)CC2)c1`, the figure is 8.6%; as for `CSc1ncccc1C(=O)NCC(c1ccco1)N1CCCCC1` (configuration not stated), -0.371%.
As to `CCN(CC)CCN(C(=O)c1cccc([N+](=O)[O-])c1)c1nc2ccc(OC)cc2s1`, the inhibition is -1.73%.
The value for `COc1ccc(C(=O)n2nc(-c3ccc(Cl)cc3)nc2N)cc1OC` was 13.1%.
The value for `O=C(OCC(=O)N1CCCCCC1)c1ccc(Br)c(S(=O)(=O)N2CCOCC2)c1` was -0.213%; that for `CCCN(CC1CC1)C(=O)COC(=O)c1ccc(C)cc1O` was -5.26%; that for `O=C(Nc1nnc(-c2ccccc2)o1)c1cccc(S(=O)(=O)N2CCOCC2)c1` was -1.1%.
The value for `NC[C@H](Cc1ccccc1)NCCc1cc(C(F)(F)F)cc(C(F)(F)F)c1` was 3.54%; that for `CC(C)Cn1c(SCC(=O)Nc2ccc(Cl)cc2F)nc(O)cc1=O` was 8.68%; that for `CCOC(=O)C1=C(CC)Nc2ccccc2N=C1N` was 5.45%.
For the compound `C#CCOCCOCCOCCNc1nc(N2CCN(C(=O)CCCCCCCCCCNC(=O)[C@H]([C@@H](C)CC)n3cc(CCCCN=C(N)N)nn3)CC2)nc(N2CCN(C(=O)CCCCCCCCCCNC(=O)[C@H](CO)n3cc(CCCSC)nn3)CC2)n1`, the inhibition was 65% (active).
`Cc1cc(C)n(C(=O)CCNC(=O)c2ccccc2Cl)n1`: the inhibition was -13.4%.
`Cc1nnc(SCC(=O)Nc2ccc(S(=O)(=O)Nc3ccc(Cl)nn3)cc2)s1`: the inhibition was 0.425%.
`CCOc1ccc(N2C(=O)CC(N(O)c3ccccc3)C2=O)cc1` (configuration not stated): the inhibition is -2.22%.
The value for `O=C(Nc1ccccc1F)c1ccc(S(=O)(=O)N2CCCCCC2)cc1` was 7.14%; that for `Cc1ccsc1C(=O)NNC(=O)COc1ccc(Br)cc1` was -2.82%.
For `O=C(Cc1ccccc1)Nc1c(Cl)ccc2nsnc12`, the inhibition is 2.55%.
The value for `COc1ccc(-c2c(-c3cc(OC)cc(OC)c3)n(C)c3ccc(-c4ccn[nH]4)cc23)cc1` was -1.8%; that for `CC(C)n1cnc2c(NCc3ccccc3)cc(N[C@@H](CO)Cc3ccccc3)cc21` was 11.4%.
As for `c1ccc2c(CCN3CCNC[C@H]3Cc3cccc4ccccc34)cccc2c1`, the figure is 4.64%.
As for `Nn1c(SCC(=O)Nc2ccc3c(c2)CCC3)nnc1C1CC1`, the figure is 1.79%.
`O=C(Cn1cnc2c(OCc3ccccc3)ncnc21)NCCCn1ccnc1`: the inhibition is -4.2%.
Consider `CC[C@@H]1CCCCc2ccccc2[C@@H](C(=O)C[C@H](O)CC(C)=O)OC1=O`, for which the inhibition was -4.02%.
The value for `CC(=O)c1cccc(OCC(=O)OCC(=O)Nc2cc(S(=O)(=O)N3CCCCC3)ccc2C)c1` was 0.557%.
As for `Cc1nc2ccc(NC(=O)c3cccc(S(=O)(=O)N4CCOCC4)c3)cc2s1`, the figure is -5.18%; as for `COc1ccccc1C(=O)OCC(=O)Nc1cccc(S(=O)(=O)NC2=NCCCCC2)c1`, -6.85%; as for `C=CCC[C@H](Cc1ccc(F)cc1)C(=O)OC[C@@H](Cc1c[nH]c2ccccc12)NC(=O)[C@H](CC=C)CC(=O)N[C@H](CO)Cc1ccccc1`, 6.12%.
The value for `COc1cc(/C=C/C(=O)OCC(=O)c2ccccc2)cc(OC)c1OC` was -7.7%.
As for `C=CCC[C@H](Cc1ccc(F)cc1)C(=O)OC[C@@H](NC(=O)[C@@H](CC=C)CC(=O)N[C@H](CO)Cc1ccccc1)C(C)(C)C`, the inhibition is 41.7% (active).
As for `CCCn1c(=O)c2c(C(F)(F)F)cc(-c3cccs3)nc2n(CCC)c1=O`, the figure is 1.67%.
In the case of `C=CC[C@H](CC(=O)N(CCO)Cc1ccccc1)C(=O)N[C@@H](COC(=O)[C@@H](CC=C)Cc1ccc(F)cc1)Cc1ccccc1`, the inhibition is 40.9% (active).
As for `C=CCOc1ccc(/C=C2\SC(=S)N(CCC(=O)O)C2=O)cc1`, the figure is 6.13%.
